Assay outcomes as filed in PubChem.
ATG4B inh: ATG4B protease inhibitors, primary screen, biochemical, fluorescence, uHTS. Cysteine protease ATG4B (Homo sapiens), Q9Y4P1. 0.51% of 340,000 active. ATG4B cleavage of LC3-PLA2, NBD-HPC fluorescence, 1 h. inhibition, % at 8.33 µM; in the data active = inhibition above about 40%
NadD block: inhibitors of S. aureus NadD, primary screen, biochemical, colorimetric, uHTS; Nicotinate-nucleotide adenylyltransferase NadD (Staphylococcus aureus N315); purified NadD enzyme, colorimetric absorbance read-out; inhibition, % at 20 µM; 0.78% of 360,000 active; in the data active = inhibition above about 26%
Calb FLC: C. albicans growth inhibition with fluconazole, primary screen, CaCi-2 strain, Alamar Blue fluorescence. C. albicans CaCi-2 (fluconazole-resistant clinical isolate) + fluconazole, 48 h. 0.57% of 300,000 active. growth inhibition, % (no concentration beside the values);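 active = growth inhibition above about 58% in most replicates, limit read from the data, passing the limit was not always enough; inconclusive = exactly half the replicates above a set limit; inactive = most replicates below a set limit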;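 note: all wells also contain fluconazole at 8 µg/ml as a sub-toxic cotreatment; 0% = median of DMSO wells and 100% = median of geldanamycin control wells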
FAS-TE inh: FAS thioesterase domain inhibitors, primary screen, biochemical, fluorescence intensity, uHTS. Fatty acid synthase (Homo sapiens), P49327. recombinant FAS-TE, OMFH fluorogenic substrate, fluorescence endpoint. inhibition, % at 15 µM. 0.67% of 360,000 active. AID 602261, 2012;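 active = compounds whose normalised, plate-corrected inhibition of enzyme fluorescence in the single-dose primary screen is 50% or more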;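 note: 0% = DMSO with enzyme and 100% = substrate without enzyme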
Mot1-301 SUMO: yeast Mot1-301 growth rescue at high temperature, primary screen, SUMOylation pathway inhibitor project, S. cerevisiae, ATP luminescence, 38.5C | 1% of 320,000 active | growth rescue, % at 18.8 µM | AID 2716, 2010 | S. cerevisiae Mot1-301 growth rescue; percent above DMSO median, 100 means doubled;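 active = every valid replicate shows activation above 250% relative to neutral control wells; inactive = the rest, any valid replicate at or below 250%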;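 note: OY570 slx delta 5 strain wells were the positive control but not used for scaling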
Mot1 SUMO dose: growth restoration of Mot1-301 yeast on galactose, dose response, SUMO pathway inhibitor project, whole organism, S. cerevisiae, ATP luminescence, cherry-picked samples. shares compounds with Mot1-301 SUMO. S. cerevisiae Mot1-301 galactose growth, 24 h; -100 = growth of slx-deleted rescue strain. growth activity, percent, % at 42 µM. 2,300 tested, under 10 active;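 active = Signal drops as the depositor expects, and the fitted half-maximal dose is no more than ten times the top valid tested dose; inconclusive = Poor fit, or a flat curve whose signal drops by 30% to 70%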;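 note: more negative values mean stronger growth rescue toward the control strain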
* hit, by the source's call; ? = inconclusive; . = not tested or not shown; + = active, no number. In the library only some 3.1% were active in any assay of this set; here they are far more common.

SMILES | ATG4B inh | NadD block | Calb FLC | FAS-TE inh | Mot1-301 SUMO | Mot1 SUMO dose
Brc1ccc2nc(-c3ccco3)c(Cc3ccsc3)n2c1 | . | 18 | . | 6 | . | .
CC(Sc1ccccc1F)C(=O)Nc1ccc2c(c1)OCCO2 (configuration not stated) | -3 | -6 | . | 1 | 5 | .
Cc1ccc(S(=O)(=O)N[C@@H](Cc2ccccc2)C(=O)CCl)cc1 | -7 | -1 | . | 36 | 608* | -2
CN(C)C(=O)CN1C(=O)c2cccc3cccc1c23 | 6 | 2 | 0 | -4 | + | 0
COc1ccc(CCN2C(=S)N(C)C(=O)C2CC(=O)Nc2ccc(OC)cc2)cc1 (configuration not stated) | 29 | -16 | -17 | 14 | 202 | .
CCCCN(C(=S)Nc1cccc(C)c1C)c1c(N)n(CCC)c(=O)[nH]c1=O | 1 | -1 | 8 | -4 | -2 | .
O=C(NCC1CC1)c1onc(CSc2ccncc2)c1C(=O)NCC1CC1 | 9 | 2 | 0 | -5 | 4 | .
Cc1sc(NC(=O)CSC2=NCCS2)nc1-c1ccccc1 | 1 | -12 | 3 | -2 | 722* | -1
O=C(c1ccc(N2CCCS2(=O)=O)cc1)N1CCN(c2ccc(F)cc2)CC1 | -4 | -2 | 2 | -4 | -5 | .
CC(C)Cc1cc(CN2CCC(CO)(Cc3ccccc3)CC2)[nH]n1 | 19 | -8 | -9 | -5 | 455* | -1
CC1CCN(C(=O)c2[nH]cnc2C(=O)NCC(=O)OCc2ccccc2)CC1 | 7 | -1 | -14 | -8 | 790* | 0
Cc1ccccc1CS(=O)(=O)Cc1ccc(C(=O)NCC2CCCO2)o1 (configuration not stated) | 0 | -4 | 14 | -8 | 0 | .
COc1ccc(NC(=O)CCC(=O)Nc2nnc(C(F)(F)F)s2)c(OC)c1 | -6 | -3 | -23 | -8 | 820* | 0
CCn1nc(C(=O)OCc2cccc(S(=O)(=O)N(C)C)c2)c2ccccc2c1=O | -6 | -5 | 21 | 12 | 850* | -1
CC1=C(C(=O)OCc2ccccc2)C(c2cccc(F)c2)NC(=O)N1 (configuration not stated) | -5 | -1 | 9 | 1 | 611* | 0
O=Cc1cccn1-c1c(C(=O)O)cnn1-c1ccccc1 | -1 | 2 | -4 | -5 | 17 | .
COc1cccc(N=Nc2c(=O)[nH]n3c(=O)cc(C)[nH]c23)c1 | -7 | 7 | -2 | -3 | 372* | 1
CCOC(=O)[C@@H]1[C@H]2COc3ccccc3[C@H]2N2C(=O)N(c3ccc(Br)cc3)C(=O)[C@]12C | -1 | -11 | . | 16 | 23 | .
CC(=O)N1CCN(c2ccc(C(N)=O)cc2[N+](=O)[O-])CC1 | -22 | 1 | -6 | -2 | 72 | .
O=C(O)c1c(C(=O)O)c(-c2ccc(F)cc2)n2c1CCC2 | -3 | -4 | -2 | -7 | 499* | 0
O=C1N=C(N2CCOCC2)S/C1=C\c1cccnc1 | -8 | -5 | -2 | -6 | 753* | 1
CCOC(=O)C1=C(C)NC2=C(C(=O)CC(c3cccs3)C2)C1c1cccs1 (configuration not stated) | -11 | -2 | . | 11 | -13 | .
Cc1ccc(S(=O)(=O)N2CCCC(C(=O)NCC3CCCO3)C2)cc1 (configuration not stated) | -5 | -4 | 1 | -8 | 17 | .
COCCN(C(=O)C1CC1)c1nnc(-c2ccc(C)cc2)s1 | 1 | -3 | -15 | 3 | 731* | 0
CCCOC(=O)C1=C(C)NC2=C(C(=O)CCC2)C1c1cccs1 (configuration not stated) | -6 | -7 | 8 | -4 | 451* | 0
O=C(Nc1ccc2nc(-c3ccccc3)[nH]c2c1)c1cccs1 | -9 | -10 | 19 | 1 | 7 | .
